Screening results (PubChem)
This is one part of a sample in which hits are shown more often than they occur.
Pf Dd2 growth: inhibitors of Plasmodium falciparum Dd2 growth; Potency, µM (series often up to 28.9 µM), without a hit: top-dose activity, negative = inhibition, actives largely listed as inhibitors; P. falciparum Dd2 growth, SYBR Green, 72 h; 120,000 compounds, 4.3% hits; active = well fitted inhibition curve with a large enough effect;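 note: plate controls were DMSO vehicle for no effect and reference drug for full effect; nearly all actives have a fitted effect of over 65% in size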
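Readout: SYBR Green fluorescence, 485 nm excitation, 535 nm emission, after ~16 h lysis at 37C. Before that, Dd2-infected red cells (2.5% hematocrit) grew 72 h with compound, 29 uM top final concentration.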
An asterisk follows results filed as active; i = inactive; [ ] = dose if it differs, or a comment. Potency is the fitted concentration of half-maximal effect.

SMILES | Pf Dd2 growth
O=C(COc1ccccc1)Nc1ccc([C@@H](O)[C@H]2COCC(=O)N2CC2CC2)cc1 | -0.5%[44.1 µM]
c1ccc(CN2CCCC3(CC(c4ccccn4)=NO3)C2)cc1 (stereo unspecified) | -3.7%
CC(C)Cc1cc(C[C@@H]2C[C@H](NC(=O)C3CCC3)C2(C)C)no1 | i
FC(F)(F)CN1C2CCC1CN(c1ncc(C(F)(F)F)cn1)C2 | 30.8%
O=C(NCc1ccccc1)c1noc(-c2ccc3c(c2)OCO3)n1 | i
CN(Cc1cc2ccccc2s1)C(=O)c1cc(CN2CCCC(O)C2)on1 (stereo unspecified) | -19.4%
Cn1cc([C@@H](NC(=O)CCc2ccsc2)C2CC(O)C2)cn1 (stereo partly specified) | -9.2%
Cc1ccccc1NC(=O)CSc1nc2ccccc2c2nc(CCn3cncc3C)nn12 | -18.3%
CCN(CC)C(=O)N1CCCOCCNC(=O)[C@@H]2CCC[C@@H]21 | 24.5%
COc1cc(C(=O)N2CCCC2c2nonc2C)ccc1OC1CCN(C(C)=O)CC1 (stereo unspecified) | -19.4%
COc1cccc(C(=O)N2CCCC2c2nncn2CCN(C)C)c1C (stereo unspecified) | 5.3%
COc1ccccc1CC(=O)N1CCC2(CC1)NC(=O)N(Cc1ccccc1)C2=O | 12.9%
CN(C)c1ccc(C(=O)N[C@H]2CO[C@H]3[C@@H]2OC[C@@H]3Nc2nccc(-c3cccs3)n2)cc1 | i
CC1(C(=O)N2CCCC2)CCCc2cnc(Nc3cccnc3)nc21 (stereo unspecified) | -23.2%[44.1 µM]
CC(=O)N1CCC(N2C[C@@H](F)[C@@H](OCc3nc4ccccc4[nH]3)C2)CC1 | 2.2%[44.1 µM]
CC(C)C[C@@H]1N[C@H](C(=O)N2CCOCC2)Cc2cn(CC3CC3)c3cccc1c23 | -21.2%[44.1 µM]
N[C@H]1CN(C(=O)C2CCN(C(=O)c3ccccn3)CC2)C[C@@H]1C1CC1 | -14.1%
COc1ccc(C(=O)N2CCCn3nc(C)c(-c4ccccc4C(C)C)c32)cc1 | -23.7%[44.1 µM]
CC(=O)N1CCC(NC[C@H]2C[C@@H]3CCN2C[C@@H]3c2cc(C3CCCC3)nc(C)n2)CC1 | i
O=C(NC[C@H]1OC[C@@H](NCc2ccccn2)[C@@H]1O)N1CCOCC1 | i
O=[S+]1([O-])NCC2(CCN(CC3CCCC3)C2)Oc2ncccc21 (stereo unspecified) | 12.6µM*
CC(=O)N1CCN([C@H]2[C@@H]3OC[C@@H](O3)[C@@H](NCc3ccco3)[C@@H]2O)CC1 | -9.1%[44.1 µM]
Clc1cccc(N2CCN(C3CCCN(CCCc4ccccc4)C3)CC2)c1 (stereo unspecified) | i
Cc1cc(C)c2nc(N(Cc3cccnc3)C(=O)c3cccs3)sc2c1 | 10µM*
Cc1cccc(NC(=O)c2c(Br)sc3c2CCCC3)c1 | i
SMILES | Pf Dd2 growth
CCC(=O)Nc1ccc(C2(C(=O)N3CCN(c4ccccc4)CC3)CCC2)cc1 | -19.8%
NCc1ccc(-c2ccc(F)cc2)cc1 | 10µM*
Cc1nc(N2CCC(NC(=O)Cc3ccc(Cl)cc3)CC2)cc(C(F)(F)F)n1 | i
NC(c1ccccc1)c1nnc2n1CCN(C(=O)N1CCCCC1)C2 (stereo unspecified) | 26.7%
COCCNC(=O)C(NC(=O)CC(C)C)C1CCN(C(=O)c2ccccc2C)CC1 (stereo unspecified) | 4.7%
COc1cc2nc(SCC(=O)Nc3cccc(C)c3)n3nc(-c4ccccc4)nc3c2cc1OC | 3.2%
O=C(Cn1ncc2c3ccccc3n(Cc3cccc(Cl)c3)c2c1=O)N1CCCCCC1 | 8.91µM*
Cc1nc(CN2C(=O)OC3(CCN(CCCc4ccccc4)CC3)C2(C)c2ccccc2)cs1 (stereo unspecified) | i
CCN(CC)c1ccc(C(=O)N2CCC(c3ccncc3)CC2)cc1 | 56.6%[5.79 µM]
O=C(CCc1ccccc1)N(Cc1cccnc1)c1nc2c(F)cccc2s1 | i
NCc1cccc(-c2ccc3c(c2)C(=O)N2CC[C@H](NC(=O)c4cccc(F)c4)[C@H]2C(=O)N3)c1 | i
CCC(Cc1ccccc1)NC(=O)Cn1ncc2c3ccccc3n(Cc3ccc(F)cc3)c2c1=O (stereo unspecified) | -5.4%
Cc1ccc(/C=C/c2nc3ccccc3[nH]2)cc1 | 10µM*
CCCNC(=O)c1c(NC(=O)c2ccc(C)cc2)sc2c1CCCCC2 | -2.3%
Fc1ccc(-c2noc(-c3nc(-c4ccncc4)no3)n2)cc1F | i
Fc1ccc(-c2cc(-c3ccccc3)c3c(n2)-c2ccccc2OC3)cc1 | i
Cc1cc(C(=O)N[C@@H]2CN(Cc3ccccc3)C[C@H]2CN(C)C)n(C)n1 | -5.6%
C=CCCC(CN1CCCC1)Oc1cc(N2CCOCC2)ncn1 (stereo unspecified) | -4.1%
CS(=O)(=O)c1ccc(CN2CCOC[C@H]2c2ncc(-c3ccc(F)cc3F)[nH]2)cc1 | -28.7%[44.1 µM]
Clc1ccc(-c2cnc([C@@H]3COCCN3Cc3cnc[nH]3)[nH]2)cc1 | -5.5%[44.1 µM]
Cc1cnc(CC2CCCN(C(=O)N(C)C)C2)n1C(C)C (stereo unspecified) | -10.7%
Clc1ccc(-c2cnc([C@@H]3COCCN3CC3CC3)[nH]2)s1 | i
COc1ccc(S(=O)(=O)N2CCC(c3noc(-c4ccncc4)n3)C2)cc1 (stereo unspecified) | 2.4%[5.79 µM]
COc1ccc(C(CC(=O)N2CCC(OC)CC2)c2ccccc2)cc1 (stereo unspecified) | -7.7%
CNC(=O)[C@@H]1C[C@@H](n2cc(CN(C)C(=O)Nc3ccccc3)nn2)CN1 | 1.3%
SMILES | Pf Dd2 growth
Cc1ccc(CCNC(=O)c2ccc(CSc3nc4ccncc4n3Cc3ccc(F)cc3)cc2)cc1 | 4.47µM*
COc1ccc(C(=O)NCc2nnc3ccc(-c4ccc(F)cc4)nn23)c(OC)n1 | i
COc1ccc(NC(=O)C2=C(C)Nc3c(C(=O)Nc4ccc(C)cc4)cnn3C2c2cccc(Cl)c2)cc1 (stereo unspecified) | 3.16µM*
C=CCCC(CN1CCCC1)Oc1ccc(C(=O)NCC)cn1 (stereo unspecified) | 3.16µM*
COc1cc2nc(SCC(=O)Nc3cccc(C)c3)n3nc(CCn4c(C)nc5ccccc54)nc3c2cc1OC | 2.24µM*
Cn1cc(CN2CCN(c3cnccn3)CC2)c(-c2ccc(C3CCCCC3)cc2)n1 | 10µM*
COC(=O)c1ccccc1NC(=O)CSc1nc(=O)cc(N)n1-c1ccccc1 | 55.2%
O=C(Nc1cc(Cl)cc(Cl)c1)c1ccc(F)c(S(=O)(=O)N2CCc3ccccc32)c1 | 8.91µM*
Cc1ccc(-c2nnc(C3CN(C(=O)c4cccc(F)c4)CC34CCOCC4)o2)cc1 (stereo unspecified) | 3.98µM*
c1ccc2c(c1)COC1(CCNC1)CN2CC1CCCCC1 (stereo unspecified) | 12.6µM*
COc1ccc(CC(=O)N2CC3(Cc4ccccc4N(C(C)=O)C3)C2)cc1 | -20.0%
CCCN(C)C(=O)Cc1ccc(N(Cc2ccc(C)cc2)C(=O)c2ccco2)cc1 | -7.2%
O=C(COc1ccc(F)cc1)N1CCC(c2nc(CCOCC3CC3)no2)C1 (stereo unspecified) | -9.2%
CCN(CC)CCSc1nc2ccccc2c(=O)n1-c1ccc(Cl)cc1 | 7.94µM*
O=C(Cn1ncc2c3ccccc3n(Cc3ccccc3)c2c1=O)N1CCCCCC1 | 2.8%
